The structures appear in SMILES notation. About 6,100 (1.1%) of roughly 580,000 compounds were called active. Roughly 15% stayed inconclusive and do not appear here. Calls follow the shape of the dose curve; as a rule, active = well fitted inhibition curve with a large enough effect; inconclusive = small, poorly fitted or top-dose-only effect, or another doubt; inactive = no such curve, though single readings can be large or run the other way. What follows is part of a selection rich in actives, with near analogues and random picks from the rest. A call without a number means that no potency is given here.
Potency is read from the fitted curve at half-maximal effect.

Polyunsaturated fatty acid lipoxygenase ALOX12 (Homo sapiens), sequence (P18054 whole entry, looked up): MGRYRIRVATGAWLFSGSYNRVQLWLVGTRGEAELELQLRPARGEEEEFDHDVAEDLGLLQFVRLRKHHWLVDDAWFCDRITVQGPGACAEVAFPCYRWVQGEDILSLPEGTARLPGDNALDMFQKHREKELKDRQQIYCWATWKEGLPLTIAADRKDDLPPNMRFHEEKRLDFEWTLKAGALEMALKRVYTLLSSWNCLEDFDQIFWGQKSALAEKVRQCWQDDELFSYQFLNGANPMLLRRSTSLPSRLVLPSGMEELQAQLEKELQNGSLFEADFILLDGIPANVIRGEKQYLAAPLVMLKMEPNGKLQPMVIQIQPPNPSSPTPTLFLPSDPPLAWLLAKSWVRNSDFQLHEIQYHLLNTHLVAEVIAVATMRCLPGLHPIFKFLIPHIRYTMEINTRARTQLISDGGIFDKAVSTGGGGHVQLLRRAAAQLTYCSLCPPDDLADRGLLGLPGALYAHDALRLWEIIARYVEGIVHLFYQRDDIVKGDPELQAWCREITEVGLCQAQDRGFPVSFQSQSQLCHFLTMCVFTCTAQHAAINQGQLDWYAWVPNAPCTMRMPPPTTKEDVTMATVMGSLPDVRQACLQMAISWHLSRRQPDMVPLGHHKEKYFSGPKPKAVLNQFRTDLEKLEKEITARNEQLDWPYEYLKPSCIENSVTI

This test concerns the target Polyunsaturated fatty acid lipoxygenase ALOX12 (Homo sapiens) (UniProt P18054). Kind of test: Primary qHTS assay for inhibitors of human arachidonate 12S-lipoxygenase (ALOX12): Round 2. The conditions noted are these: purified 12hLO, xylenol orange hydroperoxide absorbance; series mostly up to 108 µM. In outline: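 Purified human 12hLO (150 nM final) in 25 mM Hepes, 0.01% Triton X-100, pH 7.0 was preincubated 15 min at room temperature with compound. Then 40 uM arachidonic acid was added, 30 min. Hydroperoxide was read by Fe-XO absorbance ratio 573/405 nm.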
As to `CCOC(=O)N1CCN(Cc2nc(Cc3cccc(C(F)(F)F)c3)no2)CC1`, the Potency entry is “inactive”.
For `COC(=O)c1ccc(CNC(=O)Cn2cc(C)c(=O)[nH]c2=O)cc1`, the Potency result is “inactive”.
With `CC1(C)Cc2c(sc3c2c(=O)n(CCO)c(=O)n3CCc2ccccc2)CO1` the entry was “inactive”; with `O=C(c1ccco1)N1CCC2(CC1)CC(N(Cc1ccccc1)C1CC1)CCO2` (stereo not given), “inactive”; with `O=C(Cc1cccc(Cl)c1)N1CCC(c2nn(-c3ccc(Cl)cc3)c(=O)[nH]2)CC1`, 20 µM (active).
As to `O=C(O)COc1ccc(-c2nccc3c2C(=O)N(Cc2c[nH]c4ccccc24)CC(COc2ccc(F)c(F)c2)O3)cc1` (stereo not given), the Potency result was “inactive”.
With `CC1(C2CC2)NC(=O)N(CC(=O)Nc2cccc3cccnc23)C1=O` (stereo not given) the entry was “inactive”; with `N#Cc1cccc(NC(=S)NCCc2ccccc2)c1`, “inactive”.
For the compound `O=C(CNCc1cccs1)Nc1cc(S(=O)(=O)N2CCCC2)ccc1Cl`, the Potency result was “inactive”.
For the compound `CCc1n[nH]c(=S)n1/N=C/c1c[nH]c2ccc(Br)cc12`, the Potency is 15.8 µM (active).
For the compound `CCOC(=O)c1cccc(NC(=O)N2CC[C@@H](CC(=O)N(C)CC#N)[C@@H](CC)C2)c1`, the Potency result was “inactive”.
With `Cc1cccnc1C(NC(=O)C1CCN(Cc2ccc(Cl)c(Cl)c2)CC1)c1ccc(Cl)cc1` (stereo not given) the entry was “inactive”; with `CCCC1CCC(c2ccc(-c3ccc4c(n3)CCC(CCC)C4)cc2)CC1` (stereo not given), “inactive”; with `N#CC1(NC(=O)COC(=O)Cc2n[nH]c(=O)c3ccccc23)CCCCC1`, “inactive”.
The result for `COc1ccc(C(=O)OCc2ccc(Br)cc2)c(OC)c1` reads “inactive”; that for `CCC(=O)Oc1ccc2cc(-c3ccccc3)c(=O)oc2c1`, “inactive”; that for `S=C(NCCCc1cnc[nH]1)NCCCN(Cc1ccc(Cl)c(Cl)c1)c1ccc(Br)cn1`, 22.4 µM (active).
As to `COC(=O)c1ccc2nc(C3CCCCC3)c(Cc3cccc(F)c3)n2c1`, the Potency result is “inactive”.
Consider `COc1ccc2cc(S(=O)(=O)c3ccc(Cl)c(Cl)c3)c(=O)oc2c1`, for which the Potency result was “inactive”.
The result for `Cc1c(Cc2ccccc2)c(=O)oc2c(C)c(OC(C)C(=O)O)ccc12` (stereo not given) reads “inactive”.
The result for `O=[N+]([O-])c1cc(Cl)cc(/C=N/NC(=S)Nc2cc(S(=O)(=O)N3CCOCC3)ccc2Cl)c1O` reads 25.1 µM (active).
The result for `COc1cccc(S(=O)(=O)N2CCCCCCNC(=O)[C@@H]3CCC[C@@H]32)c1` reads “inactive”; that for `O=C(Nc1cc(F)ccc1F)c1cc(C2CC2)nn1-c1ccccc1`, “inactive”; that for `CCOc1cc(C2c3c(-c4c(C)cc(C)cc4O)n[nH]c3C(=O)N2CCO)ccc1O` (stereo not given), “inactive”.
On to `COC(=O)c1nc(-c2ccc(F)cc2)no1`, for which the Potency entry was “inactive”.
With `CCOC(=O)Cn1c(=O)n(C2CCCCC2)c2nc(-c3cccc(OC)c3)nc(C(N)=O)c21`, the Potency entry is “inactive”.
As for `COc1cc(S(=O)(=O)Nc2ccccc2OC)ccc1NC(C)=O`, the Potency entry was “inactive”.
Take `CC(C)NC(=S)NN=C1CCCCCCCCCCC1`: the Potency is 35.5 µM (active).
Turning to `Cc1ccc(NC(=O)CN2C(=O)C(C)(C)c3cc(S(=O)(=O)N4CCCCC4)ccc32)cc1F`, the Potency entry was “inactive”.
On to `COc1cc2c(cc1O)NC(=O)CC2c1cn[nH]c1-c1cc(C)ccc1C` (stereo not given), for which the Potency entry is “inactive”.

Source of the values: PubChem BioAssay AID1671190 (National Center for Advancing Translational Sciences (NCATS), 2021).
